Among all 5,500 compounds or so, about 2,000 (36%) were called active. Another 18% or so got no clear call; they are omitted. No stated cut-off is given here; in the data, active means normalized growth mostly below about 0.91 (no sharp cut-off); inconclusive means no clear call, values can overlap the other calls; inactive means mostly above about 0.92. The list shows a part of the results.
Assay: chemical genetic growth profiling, strain panel (AID 1159580);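 further: tested at 20 µM; growth read once vehicle control cultures reached saturation at 30 °C; 1 = growth at the plate median or of vehicle wells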
Settings: growth OD

Measured: normalized growth

CC(C)CCCC(C)C1CCC2C3=CC[C@H]4C[C@@H](O)CC[C@]4(C)C3CC[C@@]21C (some centres not stated)
inactive: S. cerevisiae deletion strains, locus YJR066W, strain TOR1, stronger effect = lower value 0.943 | S. cerevisiae deletion strains, locus YJR075W, strain HOC1, stronger effect = lower value 0.995 | S. cerevisiae deletion strains, locus YKL009W, strain mrt4, stronger effect = lower value 0.997 | S. cerevisiae deletion strains, locus YKL068W, stronger effect = lower value 1 | S. cerevisiae deletion strains, locus YKL085W, strain MDH1 (second series), stronger effect = lower value 0.988 | S. cerevisiae deletion strains, locus YKL085W, strain MDH1, stronger effect = lower value 0.988 | S. cerevisiae deletion strains, locus YKL160W, strain elf1, stronger effect = lower value 0.964 | S. cerevisiae deletion strains, locus YKR001C, strain vps1, stronger effect = lower value 0.983 | S. cerevisiae deletion strains, locus YKR026C, strain gcn3, stronger effect = lower value 0.999 | S. cerevisiae deletion strains, locus YKR091W, strain srl3, stronger effect = lower value 0.967 | S. cerevisiae deletion strains, locus YLL001W, strain dnm1, stronger effect = lower value 0.988 | S. cerevisiae deletion strains, locus YLL026W, stronger effect = lower value 0.988 | S. cerevisiae deletion strains, locus YLL041C, strain sdh2, stronger effect = lower value 0.975 | S. cerevisiae deletion strains, locus YLR027C, strain aat2, stronger effect = lower value 0.982 | S. cerevisiae deletion strains, locus YLR039C, strain RIC1, stronger effect = lower value 0.828 | S. cerevisiae deletion strains, locus YLR058C, strain SHM2, stronger effect = lower value 1.02 | S. cerevisiae deletion strains, locus YLR102C, strain apc9, stronger effect = lower value 0.99 | S. cerevisiae deletion strains, locus YLR113W, strain HOG1, stronger effect = lower value 1.03 | S. cerevisiae deletion strains, locus YLR221C, strain rsa3, stronger effect = lower value 0.946 | S. cerevisiae deletion strains, locus YLR258W, strain gsy2, stronger effect = lower value 1 | S. cerevisiae deletion strains, locus YLR262C, strain YPT6 (second series), stronger effect = lower value 0.859 | S. cerevisiae deletion strains, locus YLR262C, strain YPT6, stronger effect = lower value 0.816 | S. cerevisiae deletion strains, locus YLR268W, strain sec22, stronger effect = lower value 0.978 | S. cerevisiae deletion strains, locus YLR320W, strain mms22, stronger effect = lower value 0.952 | S. cerevisiae deletion strains, locus YLR330W, strain CHS5, stronger effect = lower value 1.04 | S. cerevisiae deletion strains, locus YLR342W, strain FKS1 (second series), stronger effect = lower value 1.04 | S. cerevisiae deletion strains, locus YLR342W, strain FKS1, stronger effect = lower value 0.994 | S. cerevisiae deletion strains, locus YLR357W, strain rsc2, stronger effect = lower value 1.04 | S. cerevisiae deletion strains, locus YLR370C, strain arc18, stronger effect = lower value 0.964 | S. cerevisiae deletion strains, locus YLR371W, strain rom2, stronger effect = lower value 0.998 | S. cerevisiae deletion strains, locus YLR384C, strain iki3, stronger effect = lower value 0.985 | S. cerevisiae deletion strains, locus YLR418C, strain cdc73, stronger effect = lower value 0.943 | S. cerevisiae deletion strains, locus YML016C, strain PPZ1, stronger effect = lower value 1.01 | S. cerevisiae deletion strains, locus YML032C, strain rad52, stronger effect = lower value 1 | S. cerevisiae deletion strains, locus YML120C, strain ndi1, stronger effect = lower value 0.965 | S. cerevisiae deletion strains, locus YML124C, strain tub3, stronger effect = lower value 0.996 | S. cerevisiae deletion strains, locus YMR058W, strain fet3, stronger effect = lower value 0.965 | S. cerevisiae deletion strains, locus YMR078C, strain ctf18, stronger effect = lower value 0.989 | S. cerevisiae deletion strains, locus YMR125W, strain sto1, stronger effect = lower value 1 | S. cerevisiae deletion strains, locus YMR129W, stronger effect = lower value 0.992 | S. cerevisiae deletion strains, locus YMR205C, strain PFK2, stronger effect = lower value 1 | S. cerevisiae deletion strains, locus YMR223W, strain ubp8, stronger effect = lower value 0.99 | S. cerevisiae deletion strains, locus YMR231W, strain pep5, stronger effect = lower value 0.991 | S. cerevisiae deletion strains, locus YMR263W, strain SAP30, stronger effect = lower value 1.03 | S. cerevisiae deletion strains, locus YMR307W, strain GAS1, stronger effect = lower value 1.05 | S. cerevisiae deletion strains, locus YNL067W, strain RPL9B, stronger effect = lower value 0.991 | S. cerevisiae deletion strains, locus YNL071W, strain lat1, stronger effect = lower value 0.932 | S. cerevisiae deletion strains, locus YNL183C, strain NPR1, stronger effect = lower value 0.939 | S. cerevisiae deletion strains, locus YNL209W, strain ssb2, stronger effect = lower value 0.987 | S. cerevisiae deletion strains, locus YNL233W, strain BNI4, stronger effect = lower value 0.984 | S. cerevisiae deletion strains, locus YNL248C, strain rpa49, stronger effect = lower value 0.922 | S. cerevisiae deletion strains, locus YNL250W, strain rad50, stronger effect = lower value 0.999 | S. cerevisiae deletion strains, locus YNL271C, strain bni1, stronger effect = lower value 0.994 | S. cerevisiae deletion strains, locus YNL298W, strain CLA4, stronger effect = lower value 0.985 | S. cerevisiae deletion strains, locus YNL307C, strain MCK1, stronger effect = lower value 0.996 | S. cerevisiae deletion strains, locus YNL322C, strain KRE1 (second series), stronger effect = lower value 0.98 | S. cerevisiae deletion strains, locus YNR049C, strain mso1, stronger effect = lower value 0.982 | S. cerevisiae deletion strains, locus YNR052C, strain pop2, stronger effect = lower value 0.984 | S. cerevisiae deletion strains, locus YOL012C, strain htz1 0.805 | S. cerevisiae deletion strains, locus YOL147C, strain pex11, stronger effect = lower value 0.994 | S. cerevisiae deletion strains, locus YOR001W, strain rrp6, stronger effect = lower value 0.946 | S. cerevisiae deletion strains, locus YOR061W, strain CKA2, stronger effect = lower value 1.01 | S. cerevisiae deletion strains, locus YOR069W, strain VPS5, stronger effect = lower value 1.01 | S. cerevisiae deletion strains, locus YOR070C, strain gyp1, stronger effect = lower value 0.985 | S. cerevisiae deletion strains, locus YOR080W, strain dia2, stronger effect = lower value 0.981 | S. cerevisiae deletion strains, locus YOR083W, strain WHI5, stronger effect = lower value 0.947 | S. cerevisiae deletion strains, locus YOR106W, strain vam3, stronger effect = lower value 0.935 | S. cerevisiae deletion strains, locus YOR136W, strain idh2, stronger effect = lower value 0.993 | S. cerevisiae deletion strains, locus YOR144C, strain elg1, stronger effect = lower value 0.998 | S. cerevisiae deletion strains, locus YOR184W, strain ser1, stronger effect = lower value 0.969 | S. cerevisiae deletion strains, locus YOR231W, strain MKK1, stronger effect = lower value 0.976 | S. cerevisiae deletion strains, locus YOR265W, strain rbl2, stronger effect = lower value 0.985 | S. cerevisiae deletion strains, locus YOR270C, strain vph1, stronger effect = lower value 0.794 | S. cerevisiae deletion strains, locus YOR290C, strain snf2, stronger effect = lower value 1.01 | S. cerevisiae deletion strains, locus YOR316C, strain cot1, stronger effect = lower value 0.988 | S. cerevisiae deletion strains, locus YPL051W, strain arl3, stronger effect = lower value 0.951 | S. cerevisiae deletion strains, locus YPL078C, strain atp4, stronger effect = lower value 0.925 | S. cerevisiae deletion strains, locus YPL106C, strain sse1, stronger effect = lower value 1.03 | S. cerevisiae deletion strains, locus YPL240C, strain hsp82, stronger effect = lower value 0.97 | S. cerevisiae deletion strains, locus YPL241C, strain CIN2, stronger effect = lower value 1.01 | S. cerevisiae deletion strains, locus YPL256C, strain CLN2, stronger effect = lower value 1 | S. cerevisiae deletion strains, locus YPR119W, strain clb2, stronger effect = lower value 0.99 | S. cerevisiae deletion strains, locus YPR141C, strain kar3, stronger effect = lower value 0.994 | S. cerevisiae deletion strains, locus YPR163C, strain tif3, stronger effect = lower value 0.994 | S. cerevisiae deletion strains, locus YPR167C, strain met16, stronger effect = lower value 1.01 | S. cerevisiae deletion strains, strain wtn01, stronger effect = lower value 0.97 | S. cerevisiae strains, strain wild type, stronger effect = lower value 1.04

From PubChem BioAssay AID1159580 (chemical genetic matrix, 2015)
